We go through 40 compounds from PubChem BioAssay (NCI).

About 83,000 compounds went through this panel and 20% of them were active in at least one assay; those are over-represented in the sample as a whole.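 The test compound was applied at a single concentration to cells in 96-well plates for 48 hours, and percent growth was recorded.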 Active and inactive are the calls of the source. How the source made its calls: active means growth percent below 10; inactive means the rest.

This experiment deals with MDA-MB-468 breast. Briefly: NCI-60 one-dose screen, 48 h (100 = growth as untreated, 0 = no growth, -100 = all killed). To be noted: 10 µM unless noted.
For the compound `OC(c1ccccc1)C(NC(Cc1ccccc1)c1ccccc1)c1ccccc1` (stereo not given), the growth was 89.3% (inactive). In the case of `CC(C)=NOC(C)C(=O)O` (stereo not given) it was 106% (inactive). In the case of `O=C1/C(=C/C=C/c2ccco2)SC(=S)N1c1ccccc1` it was -9.4% (active); in that of `O=C(CCN1CCCC1)Nc1ccc2c(NCCCCc3ccccc3)c3ccccc3nc2c1`, -74.7% (active); in that of `COc1cc(Cl)cc(-c2nn(-c3cccc(NC(=O)c4cc(C(F)(F)F)cc(C(F)(F)F)c4)c3)cc2-c2ccncc2)c1`, 46.5% (inactive). For the compound `c1cncc(-c2nc3ccccc3[nH]2)c1`, the growth is 102% (inactive).

Regarding `N#Cc1ccc(S(=O)(=O)Nc2ccc(-c3cnc(N)[nH]3)cc2)cc1`, the growth is 97.7% (inactive). In the case of `O=C1CCC(c2c(O)cc(O)c3c(=O)c(O)c(-c4ccc(O)c(O)c4)oc23)N1` (stereo not given) it was 108% (inactive); in that of `CCOC(=O)c1c(NC(=O)c2ccc(C(C)(C)C)cc2)sc2cc(OCCN3CCCCC3)ccc12`, 85.8% (inactive). `COc1cccc(NC(=O)Nc2ccc(Nc3ncnc4sc5c(c34)CCN(C(=O)CCl)C5)cc2)c1`: the growth is 117% (inactive).

For the compound `CCN(CC)CCOc1ccc(-c2nc3cc(Cl)ccc3s2)cc1`, the growth was -17% (active). In the case of `CCc1ccc(NC(=O)N[C@@H](Cc2cc(F)cc(F)c2)C(=O)N[C@@H]2C(=O)N3C[C@H](O)C[C@H]3C(=O)N3CCOC[C@H]3C(=O)N[C@@H](C)C(=O)N3C[C@H](C)C[C@H]3C(=O)O[C@H]2C)cc1` it was 14.8% (inactive); in that of `O=C(O)C1CSC(c2ccccc2)N1` (stereo not given), 96.7% (inactive); in that of `Cn1cc(-c2nnc(N)nc2-c2c[nH]c3ccc(Br)cc23)c2cc(Br)ccc21`, 105% (inactive).

Turning to `C=C(C)[C@@H]1CC[C@]2(C(=O)NC3CCCCC3)CC[C@]3(C)[C@H](CC[C@@H]4[C@@]5(C)CC[C@H](N)C(C)(C)[C@@H]5CC[C@]43C)[C@@H]12`, the growth was 103% (inactive). To `CCOc1cc2c(cc1OCC)C(c1cc(C)c(O)c(C)c1)NCC2` (stereo not given) belongs 102% (inactive); to `Clc1ccc2c(c1)nnn1c3ncccc3c(Br)c21`, 76.1% (inactive). To `CCCCNC(=O)Oc1ccc(/C(=C(/C)Cc2ccc(OC)cc2)c2ccc(OCCN3CCCCC3)cc2)cc1` belongs 60.1% (inactive); to `CCOC(=O)/C(C#N)=C/c1cccc(C)c1`, 90.9% (inactive). In the case of `CC(C)(C)c1cc(O)c(C(C)(C)C)cc1O` it was 66.2% (inactive); in that of `CC1=CNNc2c3ncnc-3ncn21`, 95.1% (inactive). Regarding `O=C1NCCC12CCN(c1c(Cl)cncc1-c1ccc(O)cc1)CC2`, the growth was 84.3% (inactive).

As to `O=C(NCCOCCOCCNc1cccc2c1C(=O)N(C1CCCNC1=O)C2=O)c1cc2c(o1)C(=O)c1ccccc1C2=O` (stereo not given), the growth is -36.6% (active). As to `O=S(=O)(c1ccc(NC(=S)NCc2cccnc2)cc1)N1CCCCC1`, the growth is 72.3% (inactive). On to `N#Cc1nc(-c2ccccc2)oc1S(N)(=O)=O`, for which the growth is 41.1% (inactive). In the case of `Fc1ccc2[nH]cc(-c3nc(-c4c[nH]c5ccncc45)cs3)c2c1`, the growth is -65.6% (active). In the case of `O=C(Nc1ccccc1)c1ccco1` it was 103% (inactive); in that of `COc1ccc(Cn2cc(C(=O)Nc3cccnc3Nc3ccccc3)nn2)cc1`, 92.9% (inactive); in that of `CN1CC[C@H](c2c(O)cc(O)c3c(=O)cc(-c4ccccc4Cl)oc23)[C@H](O)C1`, -42.7% (active). To `COc1cc2c(-c3cc4c(cc3CNCCc3ccc5c(c3)OCO5)OCO4)cccc2c(OC)c1O` belongs -8.75% (active); to `Cc1cn(C2CCCCC2)c(=O)[nH]c1=O`, 105% (inactive). In the case of `Cc1c(NCC(=O)Nc2nc3ccccc3[nH]2)c(=O)n(-c2ccccc2)n1C`, the growth was 106% (inactive). To `O=C(c1ccccc1)C(Cl)C(Cl)c1ccccc1` (stereo not given) belongs 17.6% (inactive). To `Oc1ccc(N=Nc2ccccn2)c(O)c1` belongs -2.78% (active). To `Nc1cc(-c2ccc(Cl)cc2)nn1-c1nc2ccccc2nc1Cc1ccccc1` belongs 75.7% (inactive); to `CC(C)(C)OC(=O)N1CCc2c(sc3ncnc(N/N=C/c4cccc(Br)c4)c23)C1`, 52.2% (inactive). As for `COc1cc(OC)c(C(=O)/C=C/c2cccc(C(F)(F)F)c2)c(OC)c1`, the growth was -9.39% (active).

Take `COc1ncc(-c2ccc3nc(N)n(-c4ccccc4C(F)(F)F)c(=O)c3c2)cc1S(=O)(=O)Nc1ccc(F)cc1F`: the growth is -37.3% (active). To `CC(C)(CNC1CCCCC1)OC(=O)c1ccccc1` belongs 94.3% (inactive). In the case of `CC(C)(C)CC(C)(C)NC(=O)Nc1ncccc1OCc1ccccc1` it was 96% (inactive).
